Screening results from PubChem.
Rows were chosen to be rich in hits. Some 2.4% of all compounds tested hit in one or more screens of this group.
D2 PAM-1 – positive allosteric modulators of human D2 dopamine receptor; actives 0.23% (n = 360,000); DiscoveRx D2 beta-arrestin cells, luminescence, 90 min; 100% = 57 uM dopamine signal; P14416; potentiation, % (no concentration beside the values); AID 624464; in the data active = potentiation above about 50%; inconclusive = mostly about 30% to 49%
Target sequence (P14416 whole entry, looked up): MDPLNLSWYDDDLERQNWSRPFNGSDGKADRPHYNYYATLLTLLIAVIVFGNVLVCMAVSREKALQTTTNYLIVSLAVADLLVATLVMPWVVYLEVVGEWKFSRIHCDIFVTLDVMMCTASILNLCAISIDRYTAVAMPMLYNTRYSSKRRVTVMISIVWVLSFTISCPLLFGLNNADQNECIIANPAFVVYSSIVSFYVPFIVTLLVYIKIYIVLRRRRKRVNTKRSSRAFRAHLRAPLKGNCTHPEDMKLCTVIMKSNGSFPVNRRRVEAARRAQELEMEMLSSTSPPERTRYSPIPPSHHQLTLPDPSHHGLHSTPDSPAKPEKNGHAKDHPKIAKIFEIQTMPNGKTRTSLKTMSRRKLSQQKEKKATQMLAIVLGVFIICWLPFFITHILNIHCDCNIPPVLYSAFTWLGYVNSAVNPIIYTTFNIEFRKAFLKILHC
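PathHunter D2 cells, attached overnight at 37 deg C, received compound in DMSO plus dopamine at EC20 (50 nM final) for 90 min at 37 deg C. Beta-arrestin recruitment was read as luminescence after 1 h with detection reagent at ambient temperature.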
D2 PAM-2 – positively modulates the human D2 dopamine receptor allosterically; actives 0.34% (n = 340,000); P14416; HEK293 T-REx D2, calcium flux, EC20 dopamine potentiation; potentiation, % at 10 µM;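 active = potentiation over 3 SD above the plate norm, cut at about 30% in these data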
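Tetracycline-induced HEK293 T-REx cells force-coupled to calcium signalling expressed D2; compounds were pin-added after a 10 s baseline, read kinetically 180 s, then an EC20 dopamine challenge followed with a further 180 s calcium read.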
D2 ag-1 – activates the human D2 dopamine receptor | P14416 | DiscoveRx PathHunter D2 beta-arrestin, luminescence, 90 min; 100% = 57 uM dopamine signal | activation, % (test concentration not listed) | actives 0.084% (n = 360,000) | AID 624465; in the data active = activation above about 40%; inconclusive = between about 15% and that limit
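DiscoveRx PathHunter D2 beta-arrestin cells (2,100/well) attached overnight, then compound-stimulated 90 min at 37 C in HBSS/10 mM HEPES/0.1% Tween-20 buffer; beta-galactosidase complementation read by luminescence after 1 h at ambient temperature. Dopamine 57 uM final (EC100) as control.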
D2 antagonist – antagonizes the human D2 dopamine receptor; P14416; HEK293 TREx D2 cells, calcium flux, dopamine EC80; inhibition, % at 10 µM; actives 2% (n = 340,000); in the data active = inhibition above about 30%; inactive = below that, where a call was filed
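Compounds are added to dye-loaded, induced HEK293 T-REx cells coupled to calcium release via D2; after a 3 min kinetic read an EC80 dopamine stimulus is given and fluorescence is recorded for 3 more min.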
D2 ag-2 – agonists of human D2 dopamine receptor; actives 0.53% (n = 340,000); activation, % at 2 µM; HEK293 T-REx D2 cells, calcium flux agonist mode;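 active = activation over 3 SD above normal in the single-dose calcium agonist read, cut at about 30% in these data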
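HEK293 Trex D2 cells, tetracycline-induced, o/n 30 C 5% CO2; no-wash Ca dye, RT 30–90 min; 10-cycle baseline, 23 nl cpd added, kinetic Ca read 180 s; agonist hits = positive Ca response.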
D3 ag – confirmation of human D3 dopamine receptor agonists, beta-arrestin; actives 4% (n = 2,300); shares compounds with D2 ag-2; DiscoveRx D3 beta-arrestin cells, luminescence, 90 min; Potency, µM (doses to about 76.9 µM), most hits filed as activators; also: nearly all actives have a fitted effect of over 70% in size
D2 ag-3 – counter-screen for D3 agonists: human D2 dopamine receptor agonism. shares compounds with D2 ag-2. DiscoveRx PathHunter D2 beta-arrestin, luminescence, 90 min; response scale: percent relative to full dopamine signal. Potency, µM (titrated, usually from 76.9 µM), hits mostly activators. actives 5.9% (n = 2,300); also: nearly all actives have a fitted effect of over 70% in size
Each line names hits and unclear results; the compound was inactive in the other large screens (follow-up assays come after a bar, where shown). Unless noted, calls follow the shape of the dose curve; as a rule, active = well fitted activation curve with a large enough effect; inconclusive = small, poorly fitted or top-dose-only effect; inactive = flat fitted curve, though single readings scatter.

O=C(N/N=C/c1c(O)ccc2ccccc12)c1cccnc1	none
CC1CCN(C(=O)c2ccc(Br)c(S(=O)(=O)N3CCOCC3)c2)CC1	none
COc1ccccc1N1CCN(C(=O)c2cc3ccc4ccc(C)[nH]c4c3n2)CC1	none (no result: D2 PAM-1, D2 ag-1, D2 antagonist)
CC(C)NC(=O)CCSc1nc(-c2ccc3c(c2)OCO3)cc(C(F)(F)F)n1	none (no result: D2 PAM-1, D2 ag-1, D2 antagonist)
C[C@@H]1NS(=O)(=O)[C@H]2C[C@@H]3C=C[C@]2(O3)[C@H]1OC(=O)Nc1ccc(C(F)(F)F)cc1[N+](=O)[O-]	none | D3 ag inactive | D2 ag-3 inactive
COC(=O)c1ccc(C(=O)N2CCCC(N3CCN(c4ccccc4)CC3)C2)nc1 (stereo not given)	D2 ag-2 42.9 | D3 ag inactive | D2 ag-3 inactive
O=C1CC(N2CCN(Cc3ccc4c(c3)OCO4)CC2)C(=O)N1Cc1ccc(N2CCCC2=O)cc1 (stereo not given)	D2 ag-2 54 | D3 ag inactive | D2 ag-3 inactive
OC(COc1ccc(CNCc2cccnc2)cc1)CN1CCc2ccccc2C1 (stereo not given)	D2 antagonist 49, D2 ag-2 54 | D3 ag inactive | D2 ag-3 inactive
CCCCn1c(SCc2ccccc2C#N)nc2c(sc3ccccc32)c1=O	none (no result: D2 PAM-1, D2 ag-1, D2 antagonist)
COc1ccc(CCNC(=O)C(=O)Nc2ccc(C)cc2)cc1OC	none (no result: D2 PAM-1, D2 ag-1, D2 antagonist)
Cn1cc(C(F)(F)F)nc1-c1ccc(OCC(O)CNCCOc2ccc(O)c(C(N)=O)c2)cc1 (stereo not given)	D2 ag-1 inconclusive, D2 antagonist 72, D2 ag-2 90 | D3 ag inconclusive | D2 ag-3 inconclusive
COC(=O)c1ccc(/C=N\NC(=O)CC(=O)NCCc2ccccc2)cc1	none
c1cnc(N2CCN(Cc3ccc4c(c3)OCO4)CC2)cn1	D2 PAM-1 inconclusive, D2 ag-1 44, D2 antagonist 90, D2 ag-2 80 | D3 ag inconclusive | D2 ag-3 inconclusive
CCC(C)Nc1nc(-c2cccc(OC)c2O)nc2ccccc12 (stereo not given)	D2 PAM-1 inconclusive | D3 ag inactive | D2 ag-3 inactive
COc1ccc(OCC(O)CNCCOc2ccccc2OC)c(C(C)(C)C)c1 (stereo not given)	D2 antagonist 71.2, D2 ag-2 44.6 | D3 ag inactive | D2 ag-3 inactive
COc1ccc(-n2c(SCC(=O)Nc3ccccc3)nc(O)cc2=O)cc1	none
Cn1c(=O)cc(SCC(=O)N2CCN(Cc3ccc4c(c3)OCO4)CC2)c2ccccc21	D2 antagonist 41, D2 ag-2 38 | D3 ag inactive | D2 ag-3 inactive
O=C(NCC1CCCO1)/C(=C/c1ccccc1)NC(=O)c1ccccc1 (stereo not given)	none
COc1ccc([C@H]2CC(=O)C=C(c3ccc(OC)cc3OC)C2)cc1	none | D3 ag inactive | D2 ag-3 inactive
C=CCC(=O)NC1CC(C)(C)Cc2c1cnn2-c1ccc(C)cc1 (stereo not given)	D2 ag-2 72 | D3 ag inactive | D2 ag-3 inactive
O=C1C=C(c2cccc(CO)c2)C[C@@H](c2ccc(Cl)cc2)C1	D2 antagonist 52 | D3 ag inactive | D2 ag-3 inactive
COc1cc(CN2CCN(CCCc3ccccc3)CC2CCO)cc(OC)c1 (stereo not given)	D2 antagonist 65, D2 ag-2 63 | D3 ag inactive | D2 ag-3 inactive
CCN1CCN(CCCNC(=O)CCc2nc(-c3ccc(OC)cc3)no2)CC1	none
COc1ccc(N2CCN(C(=O)C(Cc3ccccc3)NC(=O)c3ccccc3)CC2)cc1 (stereo not given)	none (no result: D2 PAM-2, D2 antagonist, D2 ag-2)
O=C(Nc1ccc(Cl)cc1Cl)c1cc(S(=O)(=O)N2CCN(c3ccccc3F)CC2)ccc1F	none (no result: D2 PAM-1, D2 ag-1, D2 antagonist)
O=C1N(CN2CCC3(CC2)OCCO3)c2ccccc2C12OCCCO2	none
O=C(NCCc1ccccc1)C1COc2ccccc2O1 (stereo not given)	none
O=C(CN1CCN(c2ccccn2)CC1)Nc1cccc(F)c1	none | D3 ag inactive | D2 ag-3 inactive
COc1cccc(CC(=O)OCc2csc(CC(=O)Nc3ccccc3C)n2)c1	none | D3 ag inactive | D2 ag-3 inactive
CCOC(=O)c1ccc(NC(=O)CCCn2nc(C)c3sc4ccccc4c3c2=O)cc1	none (no result: D2 PAM-1, D2 ag-1, D2 antagonist)
COc1ccc2ccccc2c1CN1CCN(C(=O)c2ccco2)CC1	D2 ag-1 58.1, D2 antagonist 88.5, D2 ag-2 69.0 | D3 ag inconclusive | D2 ag-3 25.1µM
COC(=O)[C@@H](NC(=O)Nc1ccc(S(N)(=O)=O)cc1)C(C)C	D2 ag-2 69 | D3 ag inactive | D2 ag-3 inactive
CCN1C(C(=O)Nc2cc(C)on2)=C(O)c2ccccc2S1(=O)=O	D2 ag-2 38 | D3 ag inactive | D2 ag-3 inactive
OCCC1CN(CCCc2ccccc2)CCN1Cc1ccccc1 (stereo not given)	D2 antagonist 40, D2 ag-2 57 | D3 ag inactive | D2 ag-3 inactive
c1ccc(OCCOCCN2CCN(C(c3ccccc3)c3ccccc3)CC2)cc1	none
Cc1nc(N2CCc3ccccc3C2)[nH]c(=O)c1Cc1ccccc1	none
O=C(c1ccco1)N1CCN(Cc2ccccc2Br)CC1	D2 PAM-1 inconclusive, D2 ag-1 inconclusive, D2 antagonist 78, D2 ag-2 76 | D3 ag inconclusive | D2 ag-3 50µM
COc1ccccc1-c1noc(-c2ccc(NCC3CCCO3)c([N+](=O)[O-])c2)n1 (stereo not given)	none (no result: D2 PAM-1, D2 ag-1, D2 antagonist)
CC(C)C(=O)Nc1ccc(N2CCCC2)c(Cl)c1	none
O=C(CCN1CCN(c2ccccc2)CC1)NNC(=O)Cc1ccc(Br)cc1	D2 antagonist 70, D2 ag-2 77 | D3 ag inactive | D2 ag-3 inactive
Cc1nc(NCCc2ccccc2)c2nnn(Cc3ccccc3Cl)c2n1	none | D3 ag inactive | D2 ag-3 inactive
COc1ccc(CC(C)N2CCN(c3ccccc3)CC2)cc1OC (stereo not given)	D2 ag-1 inconclusive, D2 antagonist 66, D2 ag-2 65 | D3 ag inactive | D2 ag-3 inconclusive
O=C(CN1CCN(C(=O)c2ccco2)CC1)Nc1ccc2c(c1)OCCO2	D2 ag-1 inconclusive, D2 antagonist 54, D2 ag-2 61 | D3 ag inactive | D2 ag-3 inactive
CCNC(=O)C1(C)CCCN(C(=O)c2nc(C)oc2C)C1 (stereo not given)	none (no result: D2 PAM-2, D2 antagonist, D2 ag-2)
